Experiment [1] deals with Cellular tumor antigen p53 (Homo sapiens) (UniProt P04637). Description: TOX21_p53_BLA_p2_ratio: Tox21 HCT-116 p53 Agonism Beta-lactamase Assay, Ratio, Phase 2 (AID 2283592). Summed up:
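Ratio endpoint: beta-lactamase cleavage of CCF4-AM, blue (460 nm) over green (530 nm). HCT116 reporter line; 16 h treatment, 37C; substrate 2 h RT.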

Experiment [2] in a line: TOX21_p53_BLA_p3_viability: Viability Assessment in the Tox21 HCT-116 p53 Agonism Beta-lactamase Assay, Phase 3 (AID 2283593).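 Note: cells exposed to compound for 16 h before reading.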 Summed up:
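HCT116 cells, 4000/well, dosed 5 h after plating by pin transfer (217-fold dilution from DMSO stock) and incubated 16 h at 37C, 5% CO2. Viability read as ATP luminescence with CellTiter-Glo after 30 min at room temperature.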

Experiment [3] concerns the target Cellular tumor antigen p53 (Homo sapiens) (UniProt P04637). Description: TOX21_p53_BLA_p3_ratio: Tox21 HCT-116 p53 Agonism Beta-lactamase Assay, Ratio, Phase 3 (AID 2283596). Put shortly: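 Cells were seeded at 4000/well, rested 5 h at 37C, then dosed with DMSO compound solutions (217-fold dilution) for 16 h. CCF4-AM substrate was loaded for 2 h at room temperature, and the 460/530 nm emission ratio was fitted for gain of signal versus DMSO.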

Experiment [4] in a line: TOX21_p53_BLA_p4_viability: Viability Assessment in the Tox21 HCT-116 p53 Agonism Beta-lactamase Assay, Phase 4 (AID 2283597).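 Note: hits lower the luminescence signal meaning cytotoxicity.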 Summed up:
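Cytotoxicity was inferred from loss of CellTiter-Glo luminescence. HCT116 cells had been dosed with compounds after 5 h plating, incubated 16 h at 37C and 5% CO2, and exposed to the CCF4-AM substrate for 2 h.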

The target in experiment [5] is Cellular tumor antigen p53 (Homo sapiens) (UniProt P04637). Description: TOX21_p53_BLA_p5_ratio: Tox21 HCT-116 p53 Agonism Beta-lactamase Assay, Ratio, Phase 5 (AID 2283599). Put shortly:
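HCT-116 p53-bla cells (4000/well) plated 5 h, dosed with compound (217-fold DMSO dilution) for 16 h at 37 C; CCF4-AM substrate 2 h at room temperature. Activity is the 460/530 nm emission ratio (405 nm excitation), fitted in gain-of-signal direction versus DMSO.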

Experiment [6] in a line: TOX21_p53_BLA_p5_viability: Viability Assessment in the Tox21 HCT-116 p53 Agonism Beta-lactamase Assay, Phase 5 (AID 2283600). Summed up: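 Luciferase-coupled ATP quantitation of cells treated for 16 h (37C, 5% CO2) with test chemicals delivered in DMSO via a 217-fold dilution; 4000 cells/well; reagent incubated 30 min at room temperature before luminescence reading.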
Experiment [7] addresses Cellular tumor antigen p53 (Homo sapiens) (UniProt P04637). Description: TOX21_p53_BLA_p4_ratio: Tox21 HCT-116 p53 Agonism Beta-lactamase Assay, Ratio, Phase 4 (AID 2283601). Summed up: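 HCT-116 p53 beta-lactamase reporter cells (4000/well) preincubated 5 h, then compound (217-fold dilution of DMSO stock) for 16 h at 37C. CCF4-AM substrate added 2 h at room temperature; 460/530 nm emission ratio fitted upward versus DMSO.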

In experiment [8] the target is Thyroid hormone receptor alpha (Rattus norvegicus) + Thyroid hormone receptor beta (Rattus norvegicus) (UniProt P18113+P63059). The experiment in a line: TOX21_TR_LUC_GH3_Antagonist_Followup: Tox21 GH3 Thyroid Hormone Receptor Antagonism Luciferase Follow-Up Assay (AID 2283942). Put shortly: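 Luminescence read-out (ONE-Glo, 30 min at room temperature) in GH3 reporter cells challenged with 1.0 nM T3 final. Compounds ran at 92 uM to 5nM over 15 concentrations for 24 h; DMSO served as negative control and baseline.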

A short description of experiment [9]: TOX21_TRB_BLA_Antagonist_Followup_viability: Viability Assessment in the Tox21 Thyroid Hormone Receptor beta Antagonism Beta-lactamase (BLA) Follow-Up Assay (AID 2283961). Put shortly:
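HEK293T cells stably expressing GAL4-DBD/human TRβ-LBD with UAS-bla reporter, 3,000 cells/well in phenol red-free DMEM, 2% charcoal-stripped FBS. Compounds at 11 concentrations in triplicate, 18 h at 37C/5% CO2; viability by CellTiter-Glo luminescence after 30 min at room temperature.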

Experiment [10] is described as follows: TOX21_TR_RXR_BLA_Antagonist_Followup_viability: Viability Assessment in the Tox21 Thyroid Hormone Receptor beta Retinoid X Receptor alpha (RXRa) Antagonism Beta-lactamase (BLA) Follow-Up Assay (AID 2283979). Put shortly:
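RXRa-bla HEK293T cells (2,500/well, phenol red-free DMEM, 2% charcoal-stripped FBS) were attached 5 h, then exposed to compounds at 11 concentrations in triplicate for 16 h at 37C. Viability measured by CellTiter-Glo ATP luminescence, bidirectional fitting versus DMSO.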

The nature of experiment [11]: CCTE_Harrill_HTTr_Viability_MCF7: CCTE's 6-hour Cell Viability Assessment for the High-Throughput Transcriptomics (HTTr) Platform, in MCF-7 cells cultured in DMEM + 10% fetal bovine serum, Harrill Lab (AID 2284010; active = hit-call score of the fitted dose curve at least 0.9, where 1 is the maximum; inactive = score below 0.9). Summed up:
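Eight-point concentration series, six-hour exposure. Propidium iodide exclusion imaged to assess membrane integrity as a cytotoxicity readout; bidirectional fitting was done with DMSO as negative control and activity baseline.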

The nature of experiment [12]: CCTE_Harrill_HTTr_Apoptosis_MCF7: CCTE's 6-hour Apoptosis Assessment for the High-Throughput Transcriptomics (HTTr) Platform, in MCF-7 cells cultured in DMEM + 10% fetal bovine serum, Harrill Lab (AID 2284011; active = hit-call score of the fitted dose curve at least 0.9, where 1 is the maximum; inactive = score below 0.9). Put shortly:
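MCF-7 cells in DMEM + 10% fetal bovine serum were exposed to chemicals for 6 hours over an eight-point dilution series. Caspase-3/7 activation was imaged by high content imaging with CellEvent Caspase 3/7 Green; bidirectional fitting used DMSO as baseline.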

Results filed as inconclusive are left out. Calls of active or inactive are those of the source. Rule for the calls, unless noted: active = hit-call score of the fitted dose curve at least 0.9, where 1 is the maximum; inconclusive = response in the unintended direction; inactive = score below 0.9.

The AC50 is the concentration giving half of the maximal activity seen.

Sequence of Cellular tumor antigen p53 (Homo sapiens) (P04637 whole entry, looked up): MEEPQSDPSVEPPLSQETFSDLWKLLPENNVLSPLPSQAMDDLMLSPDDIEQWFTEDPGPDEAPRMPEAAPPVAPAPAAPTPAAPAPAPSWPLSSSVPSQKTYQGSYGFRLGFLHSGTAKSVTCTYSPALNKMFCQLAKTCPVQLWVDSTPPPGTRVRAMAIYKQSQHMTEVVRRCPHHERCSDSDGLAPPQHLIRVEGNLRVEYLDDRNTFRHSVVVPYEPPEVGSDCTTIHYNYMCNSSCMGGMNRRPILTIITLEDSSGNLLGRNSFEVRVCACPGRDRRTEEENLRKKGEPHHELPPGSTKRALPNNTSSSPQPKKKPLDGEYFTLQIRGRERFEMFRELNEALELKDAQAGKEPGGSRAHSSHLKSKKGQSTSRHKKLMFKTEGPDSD

Consider `Cc1ccc(O)c2ncccc12`, for which the result in experiment [1], in [2], in experiment [3], in experiment [4], in [5] and in experiment [6] was inactive. The outcome in [7] was inactive.
`COC(=O)[C@@H]1[C@H]2C[C@H]3c4[nH]c5ccccc5c4CCN3C[C@@H]2CC[C@@H]1O`: the outcome in [1], in experiment [2], in experiment [3], in [4], in experiment [5] and in [6] was inactive. The outcome in experiment [7] was inactive.
As for `CCOC(=O)c1c(N)sc2c1CCN(Cc1ccccc1)C2`, the result in experiment [1], in [2], in experiment [3], in experiment [4], in [5] and in experiment [6] was inactive. In addition, the result in [7] was inactive.
Turning to `CCOc1ccccc1C(N)=O`, the result in [1], in experiment [2], in experiment [3], in experiment [4], in experiment [5] and in [6] was inactive. Besides, in [7], the outcome was inactive.
On to `C[C@H](O)[C@H](O)[C@H]1CNc2nc(N)[nH]c(=O)c2N1`, for which the result in experiment [1], in [2], in [3], in experiment [4], in experiment [5] and in [6] was inactive. Also, the result in [7] was inactive.
For `Oc1ccc(Cc2ccccc2)cc1`, the AC50 in experiment [1] is 66.5 µM (active). Moreover, the call in [2], in [3], in experiment [4], in [5], in experiment [6] and in [7] was inactive.
As to `O=S1(=O)c2cccc3cccc(c23)N1CCCN1CCN(c2ccc(F)cc2)CC1`, the result in [1], in [2], in [3], in experiment [5], in [6] and in experiment [7] was inactive. Moreover, in experiment [4], the AC50 was 41.2 µM (active).
As for `CN[C@@H]1[C@@H](O[C@H]2O[C@H](CO)[C@@H](N)[C@H](O)[C@H]2O)O[C@H]2C[C@@H](N)[C@@H](O[C@H]3[C@H](O)[C@@H](O)[C@H](N)C[C@@H]3N)O[C@@H]2[C@@H]1O`, the outcome in experiment [1], in [2], in experiment [3], in experiment [4], in experiment [5] and in experiment [6] was inactive. In addition, in experiment [7], the result was inactive.
Regarding `Cc1cccc(C)c1Nc1ncccc1C(=O)O`, the half-maximal activity concentration (AC50) in experiment [1] was 43.8 µM (active). For the same compound, the compound was called inactive in experiment [2], in [3], in experiment [4], in experiment [5], in experiment [6] and in experiment [7].
`CCOC(=O)CC#N`: the outcome in [1], in experiment [2], in [3], in [4], in experiment [5] and in [6] was inactive. Also, the outcome in experiment [7] was inactive.
In the case of `Oc1c(I)cc(I)c2cccnc12`, the outcome in experiment [1], in [3], in [5], in experiment [6], in experiment [7] and in experiment [8] was inactive. Besides, the call in experiment [9] and in [10] was inactive. Also, the AC50 in experiment [2] was 9.75 µM (active); in experiment [4], 23 µM (active).
In the case of `O=C(O)c1cc(=O)c2c(OCC(O)COc3cccc4oc(C(=O)O)cc(=O)c34)cccc2o1`, the outcome in experiment [1], in experiment [2], in experiment [3], in experiment [4], in experiment [5] and in experiment [6] was inactive. Further, the outcome in [7], in experiment [11] and in [12] was inactive.
For the compound `CC(=O)NCCCS(=O)(=O)O`, the outcome in [1], in experiment [2], in experiment [3], in [4], in [5] and in experiment [6] was inactive. In addition, the result in [7], in [11] and in [12] was inactive.
Turning to `Cc1cc(C2CCCCC2)n(O)c(=O)c1`, the result in experiment [1], in experiment [2], in [3], in experiment [4], in experiment [5] and in experiment [7] was inactive.
For `O=C(O)CCCc1ccccc1`, the result in experiment [1], in experiment [3], in experiment [4], in experiment [5] and in [7] was inactive. Besides, in [2], the AC50 was 36.2 µM (active).

Values taken from PubChem BioAssay (EPA / NIEHS).
